{"source": "PubChem BioAssay AID1347431", "about": "(National Center for Advancing Translational Sciences (NCATS), 2020)", "note": "Out of some 1,200 compounds screened, fewer than 10 were called active. The call rests on the fitted dose curve; in most records, active means well fitted curve in the direction sought with a large enough effect; inconclusive means small, poorly fitted or top-dose-only effect, or another doubt; inactive means no such curve, though single readings can be large or run the other way. Only a sample is shown.", "data": [{"test": "Confirmatory qHTS assay for inhibitors of Activation Induced Cytidine Deaminase (AID): UDG signals", "conditions": "UDG coupled enzyme activity counter-screen; series mostly up to 115 µM", "description": "Assay Provider (PI) Patricia Gearhart Ph.D.\nNational Institute on Aging\nNational Institute of Health (NIH), Bethesda, MD\nAssay Provider (PI) Rahul Kohli Ph.D.\nPerelman School of Medicine\nUniversity of Pennsylvania, Philadelphia, PA\nActivation-Induced Deaminase (AID) is a cytosine deaminase which converts cytosine into uracil within stretches of ssDNA. The presence of uracil in DNA initiates a cascade of mutagenic DNA repair to introduce point mutations and DNA double strand breaks. Specific targeting of AID to the immunoglobulin heavy chain loci (Igh) promotes mutagenesis in the antibody variable region for somatic hypermutation (SHM) or switch regions leading to class switch recombination (CSR). However, AID also plays a role in accumulating unnecessary mutations across the genome. Mis-targeting of AID results in the initiation of tumor development and leads to greater drug resistance among cancer cells when continually expressed. To identify an AID inhibitor, a small molecule library will be screened in collaboration with NCATS core facility at NIH. To confirm biological function, inhibitors will be examined in an in vitro murine B-cell activation assay and subsequent secondary validation screens. Top molecules will be further screened to identify inhibitory efficacy against a wild type primary splenocytes assay. Using these approaches, we hope to identify a small molecule with great efficacy and low toxicity for use as a molecular probe to further characterize AID's intricacies, or even as a therapeutic.\nA FRET based analysis of cytosine deamination, was developed to identify potential inhibitors of AID catalytic activity. This screen has two signal output, Read 1 evaluates the AID inhibition response. The second readout (Read 2) evaluates UDG response and is uses as a counterscreen to exclude false positive inhibitors. Inhibition in AID and inactivity in the UDG signal is the desired outcome for this assay.\nSEQUENCE No. (e.g., 1, 2, 3, etc.); […] (e.g., Cells, Incubation, Reagent, etc.); VALUE; DESCRIPTION\n1a; Reagent; 3 uL; [4/3x] 1 uM AID/2.67 U/mL UDG\n1b; Reagent; 3 uL; 2 U/mL UDG\n1c; Reagent; 3 uL; 1 uM AID\n2a; Compound; 46 nL; Follow-up plates (0.64 uM - 10 mM)\n2b; Control; 46 nL; ATA ([…] - 10 mM)\n3; Time; 10 min; incubation at room temperature\n5; Time; 4 hr; incubation at room temperature\n6; Reagent; 4 uL; [2x] 250 mM NaOH\n7; Time; 15 sec; centrifuge at 1000 rpm\n8; Time; 30 min; incubation at room temperature\n9a; Detection; fluorescence (Read 1: AID); EnVision (PerkinElmer) plate reader, 540 excitation and 590 emission filters\n9b; Detection; fluorescence (Read 2: UDG); EnVision (PerkinElmer) plate reader, 560 excitation and 665 emission filters\nNOTES (numbers refer to sequence above)\n1a; Reagents were dispensed in a medium-binding black solid-bottom Greiner plates (789176F) using a BioRptr liquid dispenser. Dispense 3 uL of [4/3x] 1 uM AID (provided by Kohli lab) and [4/3x] 2 U/mL UDG (NEB M0280L) into columns 1, 2, 5 to 48.\n1b; Dispense 3 uL of [4/3x] 2 U/mL UDG into column 3.\n1c; Dispense 3 uL of [4/3x] 1 uM AID into column 4.\n2a; Compound (7-points [uM]: 0.64; 3.2; 16; 80; 400; 2,000; 10,000; […]) double pin-transferred (Dip Factor = 2) using the Kalypsys (Wako USA) pintool equipped with a 1536 pinhead for a final concentration range of 7.32 nM - 114 uM.\n2b; 10 mM Aurintricarboxylic Acid (Sigma A1895) (ATA, 8-point, n = 2, 1:2.5 dilution in column 2) double pin-transferred (Dip Factor = 2) using the Kalypsys (Wako USA) pintool equipped with a 1536 pinhead for a [final] range of 186 nM - 114 uM.\n3; Room temperature incubation.\n4; Dispense 1 uL of substrate mixture from the Kohli lab [4x] […] DJC20 and [4x] 250 nM DJC23 into columns 1 to 48 .\n5; Room temperature incubation.\n6; Dispense 4 uL of substrate mixture [2x] 250 mM NaOH into columns 1 to 48.\n7; Centrifugation step to remove bubbles.\n8; Room temperature incubation\n9a; Fluorescence signal (column label AID) was read using the EnVision plate reader. […]", "values": [{"smiles": "CC(=O)N1CCc2c(sc3c2c(=O)n(Cc2ccccc2)c(=O)n3Cc2cccc(Cl)c2)C1", "outcome": "inactive"}, {"smiles": "CCc1ccc(NC(=O)c2cnn(-c3c(C)cccc3C)c2C2CCN(C(=O)OC(C)(C)C)CC2)cc1", "outcome": "inactive"}, {"smiles": "CCOc1ccc(CNC(=O)c2c(C)nn(-c3ccc(F)cc3)c2-n2cccc2)cc1", "outcome": "inactive"}, {"smiles": "COc1cc2c(cc1OC)C(COc1cc(C)cc(C)c1)N(C(=O)C(C)(C)C)CC2", "note": "(stereo not given)", "outcome": "inactive"}, {"smiles": "COc1cc(NC(=O)Cn2cc(S(=O)(=O)N3CCC(C)CC3)c3ccccc3c2=O)cc(OC)c1OC", "outcome": "inactive"}, {"smiles": "COc1ccc(C)cc1N(C)C(=O)c1c2c(nc3ccccc13)C(=O)N(C1CCCCC1)C2", "outcome": "inactive"}, {"smiles": "COc1cccc(C(=O)Nc2nc3nc(C)c(Cc4ccccc4)c(=O)n3[nH]2)c1", "outcome": "inactive"}, {"smiles": "Cn1c2ccccc2c2c(C(=O)N3CCN(c4cccc(C(F)(F)F)c4)CC3)cn(C3CCCCC3)c(=O)c21", "outcome": "inactive"}, {"smiles": "O=C(CSc1nc(-c2ccc(F)cc2)nc2c1Cc1ccccc1O2)Nc1cccc(C(=O)O)c1", "outcome": "inactive"}, {"smiles": "CC(C)Oc1ccc(C(=O)NCCc2csc(-c3cccc(F)c3)n2)cc1", "outcome": "inactive"}, {"smiles": "CCc1ccc(OCC(=O)N(Cc2ccco2)Cc2ccco2)cc1", "outcome": "inactive"}, {"smiles": "Cc1ccc2c(c1)C(c1ccc(F)cc1)N(C(=O)c1ccc(OC(C)C)cc1)CC(=O)N2", "note": "(stereo not given)", "outcome": "inactive"}, {"smiles": "Cc1ccc(Cl)cc1N1CCN(C(=O)c2nn(C)c3c2CS(=O)(=O)c2ccccc2-3)CC1", "outcome": "inactive"}, {"smiles": "CC(C)c1ccc(NC(=O)CSC2=Nc3ccccc3C3=NC(CCC(=O)NCc4ccco4)C(=O)N23)cc1", "note": "(stereo not given)", "outcome": "inactive"}, {"smiles": "CCOc1ccc(CCNC(=O)c2cn(CC)c3ccc(S(=O)(=O)N4CCCCCC4)cc3c2=O)cc1OCC", "outcome": "inactive"}, {"smiles": "COc1cccc(CNC(=O)c2oc3ccc4c(c3c2C)C(=O)CC(C)(C)O4)c1OC", "outcome": "inactive"}, {"smiles": "O=C(NCCn1cc(SCc2ccccc2F)c2ccccc21)c1cccs1", "outcome": "inactive"}, {"smiles": "Cc1ccc(Cl)cc1NC(=O)c1oc2c(c1C)-c1[nH]ncc1CC2", "outcome": "inactive"}, {"smiles": "CN(C)c1ccc(Nc2ncnc3sc4c(c23)CCCC4)cc1", "outcome": "inactive"}, {"smiles": "CCOC(=O)c1c(Oc2ccc(C(C)=O)cc2)nnc(-c2ccccc2)c1-c1ccccc1", "outcome": "inactive"}, {"smiles": "O=C(O)c1ccc2c(c1)N(Cc1ccc(F)cc1Cl)C(=O)c1ccccc1S2", "outcome": "inactive"}, {"smiles": "CCCCCN1C(C(=O)c2ccccc2)=C(OC(=O)CC)c2ccccc2S1(=O)=O", "outcome": "inactive"}, {"smiles": "O=C(CCS(=O)(=O)c1nc(-c2cccs2)cc(C(F)(F)F)n1)Nc1ccc(OC(F)(F)F)cc1", "outcome": "inactive"}, {"smiles": "CCc1ccc(C(c2ccccc2)c2c(C)[nH]c3ccccc23)s1", "note": "(stereo not given)", "outcome": "inactive"}, {"smiles": "Cc1ccc2c(c1)-c1ncc(C(=O)c3cc(Br)ccc3O)cc1CO2", "outcome": "inactive"}, {"smiles": "Cc1ccc(Nc2nnc(-c3ccc(C)c(S(=O)(=O)N4CCN(C)CC4)c3)c3ccccc23)c(C)c1", "outcome": "inactive"}, {"smiles": "CCn1c(=O)c2cc(C(=O)NCCCN(C)Cc3ccccc3)sc2c2ccccc21", "outcome": "inactive"}, {"smiles": "COc1ccc(CCNC(=O)c2cc(Nc3cc(C)cc(C)c3)nc3ccccc23)cc1OC", "outcome": "inactive"}, {"smiles": "Cc1ccc(-c2nc3nc(C)cc(C)n3c2Nc2ccc3c(c2)OCCO3)cc1", "outcome": "inactive"}, {"smiles": "Cc1ccc(C)c(N2CCN(C(=O)c3cc(S(=O)(=O)N4CCCCC4)cn3C)CC2)c1", "outcome": "inactive"}, {"smiles": "Cc1cc(C)c(NC(=O)CCCn2c(C)c3cnn(-c4ccccc4)c(=O)c3c2C)c(C)c1", "outcome": "inactive"}, {"smiles": "CCOC(=O)c1ccc(-n2c(N)c(C(=O)OC)c3nc4ccccc4nc32)cc1", "outcome": "inactive"}, {"smiles": "Cc1ccc(C(=O)c2cn(Cc3ccccc3)c3ccccc3c2=O)cc1", "outcome": "inactive"}, {"smiles": "COc1cccc(-c2nc3cc(NC(=O)c4ccc(C)c([N+](=O)[O-])c4)ccc3o2)c1", "outcome": "inactive"}, {"smiles": "Cc1ccc2c(c1)-c1c(cnn1CC(=O)N1CCN(c3cccc(C(F)(F)F)c3)CC1)CO2", "outcome": "inactive"}, {"smiles": "O=C(CC1N=C2c3ccccc3N=C(SCc3ccccc3F)N2C1=O)NCc1ccc2c(c1)OCO2", "note": "(stereo not given)", "outcome": "inactive"}, {"smiles": "Cc1nn(C(=O)c2ccccc2)c(C)c1Sc1ccc(Cl)cc1", "outcome": "inactive"}, {"smiles": "Cc1ccc(C)c(NC(=O)CSc2nccn2-c2cccc(C)c2C)c1", "outcome": "inactive"}, {"smiles": "O=C(c1cccc(Cl)c1)N(Cc1ccco1)Cc1ccccc1Cl", "outcome": "inactive"}, {"smiles": "Cc1cccc(-c2nnc(SCC(=O)N3CCCc4ccccc43)o2)c1", "outcome": "inactive"}, {"smiles": "CCc1ccccc1NC(=O)[C@H](Cc1ccccc1)N1Cc2ccccc2C1=O", "outcome": "inactive"}, {"smiles": "COc1ccc(Cn2cc(C(=O)c3ccc(OC)cc3)c(=O)c3cc4c(cc32)OCCO4)cc1", "outcome": "inactive"}, {"smiles": "Cc1cc(C)c2c(CC(=O)N(Cc3ccc(Cl)cc3)Cc3ccco3)coc2c1", "outcome": "inactive"}, {"smiles": "Cc1ccc(N(Cc2cccs2)C(=O)c2ccccc2)cc1", "outcome": "inactive"}, {"smiles": "COc1ccc(Nc2cc(C)c3cc(NC(=O)COc4cccc(C)c4)ccc3n2)cc1", "outcome": "inactive"}, {"smiles": "CCN(C(=O)c1cc2cc3ccc(OC)cc3nc2o1)c1cccc(C)c1", "outcome": "inactive"}, {"smiles": "COc1ccc(-c2cn3c(n2)sc2cc(C(=O)NCCCN4CCCCC4)ccc23)cc1", "outcome": "inactive"}, {"smiles": "COc1ccc(CCNC(=O)CS(=O)Cc2nc(-c3ccc(C)cc3)oc2C)c(OC)c1", "note": "(stereo not given)", "outcome": "inactive"}, {"smiles": "COc1ccc(Cl)cc1NC(=O)CSc1nc(=O)n(Cc2ccco2)c2c1CCC2", "outcome": "inactive"}, {"smiles": "COc1ccc(C(=O)c2cn(Cc3ccccc3F)c3cc4c(cc3c2=O)OCCO4)cc1OC", "outcome": "inactive"}]}]}
